Data from PubChem BioAssay (NCATS).
Inconclusive results are not listed. Unmarked numbers belong to inactive results. Active and inactive are the calls of the source. Calls come from the whole dose curve; as a rule, active = well fitted curve in the direction sought with a large enough effect; inconclusive = small, poorly fitted or top-dose-only effect, or another doubt; inactive = no such curve, though single readings can be large; an effect the other way counts as inactive or inconclusive. Numbered stars: 1 amine (or outer) side, 2 acyl side, 3 side chain; on linkers, the order of the positions; unused ones are H or OH. Bridge positions count the residues as written; N and C are the ends. Square brackets hold non-standard residues; d marks the D form. Peptide text beside a SMILES is read from it. I, II: the chains in the order shown. Actinocin(9to1) = Cc1c2oc3c(C)ccc(C(=O)[*:1])c3nc-2c(C(=O)[*:2])c(N)c1=O; NMeV = CN[C@H](C(=O)O)C(C)C; Sar = CNCC(=O)O

Molecular target: N-terminal Xaa-Pro-Lys N-methyltransferase 1 (Homo sapiens) (UniProt Q9BV86)
Experiment: qHTS Assay for Inhibitors of N-terminal methyltransferase 1 (NTMT1): LOPAC validation of the NTMT1 SAHH-coupled ThioGlo3 Assay (AID 1347143);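 note: SAH from peptide methylation measured as thiol fluorescence via SAHH coupling and ThioGlo3; nearly all actives have a fitted effect of over 70% in size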; for activity change, negative = inhibition: % is set by controls: 0 for no effect and ±100 for the full control effect
Details: recombinant NTMT1, SAHH-coupled ThioGlo3 fluorescence; series mostly up to 114 µM; activity change, negative = inhibition: at the top concentration
Summary of the method: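 NTMT1 125nM + cpds (various conc.), 1 min RT; add SAM 100uM/SAHH 10uM/ThioGlo3 15uM (addition mix). SAHH-coupled thiol detection, Ex340/Em450, t0 and 30 min RT; signal normalized to background. LOPAC 1280-cpd pilot.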
Potency is the fitted concentration of half-maximal effect.

N-terminal Xaa-Pro-Lys N-methyltransferase 1 (Homo sapiens), sequence (Q9BV86 whole entry, looked up): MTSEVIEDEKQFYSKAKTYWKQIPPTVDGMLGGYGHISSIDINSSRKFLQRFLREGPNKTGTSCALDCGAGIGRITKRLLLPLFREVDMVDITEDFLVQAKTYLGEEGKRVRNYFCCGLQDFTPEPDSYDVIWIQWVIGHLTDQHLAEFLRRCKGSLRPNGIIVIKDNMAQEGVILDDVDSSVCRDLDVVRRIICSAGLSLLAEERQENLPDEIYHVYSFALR

Compound	activity change, negative = inhibition [%]	Potency
C[C@@H]1C(=O)NC2=Nc3cccc(Cl)c3CN21	-10.2	–
O=C1CCC(c2ccc(-n3ccnc3)cc2)=NN1	-26.2	–
CCCC1O[C@@H]2C[C@H]3[C@@H]4CCC5=CC(=O)C=C[C@]5(C)[C@H]4[C@@H](O)C[C@]3(C)[C@]2(C(=O)CO)O1 (stereo partly drawn)	-1.54	–
Oc1ccc(O)cc1	–	31.6 µM (active)

System: Zika virus NS2B-NS3 protease (unlinked)
Experiment: Optimization of GU AMC qHTS for Zika virus inhibitors: Unlinked NS2B-NS3 protease assay (AID 1347151); note: nearly all actives have a fitted effect of over 80% in size;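 for activity change, negative = inhibition: 0% = no-inhibitor control and -100% = no-enzyme control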
Details: recombinant ZIKV NS2B-NS3 protease, fluorogenic AMC substrate; series mostly up to 52.5 µM; activity change, negative = inhibition: at the top concentration
Summary of the method: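 In this qHTS, compounds acted on 25 nM unlinked Zika NS2B–NS3 in pH 8.0 Tris/Tween buffer. Cleavage of an AMC peptide ran 15 min at room temperature, to about 20% conversion.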

Compound	activity change, negative = inhibition [%]	Potency
C[C@@H]1C(=O)NC2=Nc3cccc(Cl)c3CN21	5.92	–
O=C1CCC(c2ccc(-n3ccnc3)cc2)=NN1	1.44	–
CCCC1O[C@@H]2C[C@H]3[C@@H]4CCC5=CC(=O)C=C[C@]5(C)[C@H]4[C@@H](O)C[C@]3(C)[C@]2(C(=O)CO)O1 (stereo partly drawn)	-3.54	–
Oc1ccc(O)cc1	9.34	–
COc1c(C)c2c(c(O)c1C/C=C(\C)CCC(=O)O)C(=O)OC2	–	24.1 µM (active)
Cc1c2oc3c(C)ccc(C(=O)N[C@@H]4C(=O)N[C@H](C(C)C)C(=O)N5CCC[C@H]5C(=O)N(C)CC(=O)N(C)[C@@H](C(C)C)C(=O)O[C@@H]4C)c3nc-2c(C(=O)N[C@@H]2C(=O)N[C@H](C(C)C)C(=O)N3CCC[C@H]3C(=O)N(C)CC(=O)N(C)[C@@H](C(C)C)C(=O)O[C@@H]2C)c(N)c1=O (I: T[dV]P[Sar][NMeV] / II: T[dV]P[Sar][NMeV]; ester I:1-I:C, II:1-II:C; linker I:N-II:N via Actinocin(9to1))	–	27.1 µM (active)

System: Zika virus NS2B-NS3 protease
Experiment: Primary screen GU AMC qHTS for Zika virus inhibitors (AID 1347154); note: nearly all actives have a fitted effect of over 70% in size;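 for activity change, negative = inhibition: 0% = no-inhibitor control and -100% = no-enzyme control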
Details: Zika NS2B-NS3 unlinked protease, AMC fluorogenic substrate; series mostly up to 54.1 µM; activity change, negative = inhibition: at the top concentration
Summary of the method: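 Fluorogenic AMC-substrate cleavage by noncovalent NS2B-NS3 protease complex (25 nM, pH 8.0 Tris buffer with Tween 20) followed for 15 minutes at room temperature (~20% conversion). Percent inhibition from ex340/em450 signal change, fitted by 4-parameter Hill equation.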

Compound	activity change, negative = inhibition [%]	Potency
CN(C)/N=N/c1nc[nH]c1C(N)=O	3.15	–
CC1(C)O[C@@H]2C[C@H]3[C@@H]4C[C@H](F)C5=CC(=O)CC[C@]5(C)[C@H]4[C@@H](O)C[C@]3(C)[C@]2(C(=O)CO)O1	-8.1	–
C=C1C[C@H]2[C@@H]3C=C(C)C4=CC(=O)CC[C@]4(C)[C@H]3CC[C@]2(C)[C@@]1(OC(C)=O)C(C)=O	-5.75	–
CC(=O)OCC(=O)[C@@]12N=C(C)O[C@@H]1C[C@H]1[C@@H]3CCC4=CC(=O)C=C[C@]4(C)[C@H]3[C@@H](O)C[C@@]12C	-1.52	–
C[C@@H]1C[C@H]2[C@@H]3CCC4=CC(=O)C=C[C@]4(C)[C@@]3(F)[C@@H](O)C[C@]2(C)[C@H]1C(=O)CO	-0.653	–
CCOc1ccc2nc3cc(N)ccc3c(N)c2c1	–	31.6 µM (active)
CC(=O)OCC(=O)[C@@]1(O)[C@H](C)C[C@H]2[C@@H]3CCC4=CC(=O)C=C[C@]4(C)[C@@]3(F)[C@@H](O)C[C@@]21C	4.04	–
CCCCC(=O)O[C@]1(C(=O)CO)CC[C@H]2[C@@H]3CCC4=CC(=O)CC[C@]4(C)[C@H]3[C@@H](O)C[C@@]21C	-0.552	–
CCCCCCC[N+](CC)(CC)CCCCc1ccc(Cl)cc1	3.97	–
C[C@]12CCC(=O)C=C1CC[C@H]1[C@@H]3CC[C@](O)(C(=O)CO)[C@@]3(C)C[C@H](O)[C@@]12F	-4.51	–
COc1cccc2c1C(=O)c1c(O)c3c(c(O)c1C2=O)C[C@@](O)(C(=O)CO)C[C@@H]3O[C@H]1C[C@H](N)[C@H](O)[C@H](C)O1	-4.23	–
Oc1ccc(O)cc1	6.88	–
C[C@@H]1C[C@H]2[C@@H]3C[C@H](F)C4=CC(=O)C(Cl)=C[C@]4(C)[C@@]3(F)[C@@H](O)C[C@]2(C)[C@@]1(O)C(=O)CO	-0.0967	–
CC(C)(C(=O)c1cccnc1)c1cccnc1	-0.652	–
OC[C@H]1O[C@@H](n2cnc3c(=S)nc[nH]c32)[C@H](O)[C@@H]1O	-0.86	–
O=C(CCCN1CCC(O)(c2ccc(Br)cc2)CC1)c1ccc(F)cc1	0.229	–
COc1c(C)c2c(c(O)c1C/C=C(\C)CCC(=O)O)C(=O)OC2	-18.1	–

Compound	activity change, negative = inhibition [%]	Potency
CC(=O)[C@H]1CC[C@H]2[C@@H]3C[C@H](C)C4=CC(=O)CC[C@]4(C)[C@H]3[C@@H](O)C[C@]12C	-4.23	–
Cc1c2oc3c(C)ccc(C(=O)N[C@@H]4C(=O)N[C@H](C(C)C)C(=O)N5CCC[C@H]5C(=O)N(C)CC(=O)N(C)[C@@H](C(C)C)C(=O)O[C@@H]4C)c3nc-2c(C(=O)N[C@@H]2C(=O)N[C@H](C(C)C)C(=O)N3CCC[C@H]3C(=O)N(C)CC(=O)N(C)[C@@H](C(C)C)C(=O)O[C@@H]2C)c(N)c1=O (I: T[dV]P[Sar][NMeV] / II: T[dV]P[Sar][NMeV]; ester I:1-I:C, II:1-II:C; linker I:N-II:N via Actinocin(9to1))	-7.82	–
CC(=O)OCC(=O)[C@@]1(O)CC[C@H]2[C@@H]3CCC4=CC(=O)C=C[C@]4(C)[C@H]3[C@@H](O)C[C@@]21C	5.81	–
CC1(C)O[C@@H]2C[C@H]3[C@@H]4CCC5=CC(=O)CC[C@]5(C)[C@@]4(F)[C@@H](O)C[C@]3(C)[C@]2(C(=O)CCl)O1	-5.98	–
C[C@H]1C[C@H]2[C@@H]3CCC4=CC(=O)C=C[C@]4(C)[C@@]3(Cl)[C@@H](O)C[C@]2(C)[C@@]1(O)C(=O)CO	-18.9	–
CC(=O)OCC(=O)[C@@]1(OC(C)=O)[C@@H](C)C[C@H]2[C@@H]3C[C@H](F)C4=CC(=O)C=C[C@]4(C)[C@@]3(F)[C@@H](O)C[C@@]21C	-1.77	–
C[C@]12C=CC(=O)C=C1CC[C@@H]1[C@@H]2[C@@H](O)C[C@@]2(C)[C@H]1CC[C@]2(O)C(=O)CO	2	–
CC(=O)O[C@]1(C(C)=O)CC[C@H]2[C@@H]3C[C@H](C)C4=CC(=O)CC[C@]4(C)[C@H]3CC[C@@]21C	-7.88	–
NC(CO)(CO)CO	0.809	–
NC(=O)CC[C@@H]1NC(=O)[C@H](Cc2ccccc2)NC(=O)[C@H](Cc2ccc(O)cc2)NC(=O)CCSSC[C@@H](C(=O)N2CCC[C@H]2C(=O)N[C@@H](CCCN=C(N)N)C(=O)NCC(N)=O)NC(=O)[C@H](CC(N)=O)NC1=O	-3.23	–
CCC(C(=O)OCCN(CC)CC)c1ccccc1 (stereo not drawn)	-2.7	–
C[C@]12C=CC(=O)C=C1[C@@H](F)C[C@@H]1[C@@H]2[C@@H](O)C[C@@]2(C)[C@H]1CC[C@]2(O)C(=O)CO	-3.02	–
CC(=O)Oc1ccc(C(c2ccc(OC(C)=O)cc2)c2ccccn2)cc1	-5.57	–
COCc1c(C(C)C)nc(C(C)C)c(/C=C/[C@@H](O)C[C@@H](O)CC(=O)O)c1-c1ccc(F)cc1	-8.75	–
CN(C)C(=S)SC(=S)N(C)C	-5.03	–
CC(=O)OCC(=O)[C@@]12OC(C)(C)O[C@@H]1C[C@H]1[C@@H]3C[C@H](F)C4=CC(=O)C=C[C@]4(C)[C@@]3(F)[C@@H](O)C[C@@]12C	-3.14	–
